Assay results as given in PubChem BioAssay (NCI).
The panel holds about 83,000 compounds, 20% with a hit somewhere; the sample as a whole holds those more often.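 Single-dose data. Exposure time 48 hours. Values below 10 considered active.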 A number with no mark means an inactive call. The source made the active and inactive calls.

How the values were obtained:
Test in all cases: NCI-60 one-dose screen, 48 h (100 = growth as untreated, 0 = no growth, -100 = all killed)
SR leukemia = settings: 10 µM unless noted
RPMI-8226 leukemia = settings: 10 µM unless noted
OVCAR-8 ovarian = settings: 10 µM unless noted
OVCAR-5 ovarian = settings: 10 µM unless noted
OVCAR-4 ovarian = settings: 10 µM unless noted
SK-OV-3 ovarian = settings: 10 µM unless noted
IGROV1 ovarian = settings: 10 µM unless noted
OVCAR-3 ovarian = settings: 10 µM unless noted
HS 578T breast = settings: 10 µM
NCI/ADR-RES ovarian = settings: 10 µM unless noted
T-47D breast = settings: 10 µM unless noted
BT-549 breast = settings: 10 µM unless noted
MDA-MB-435 melanoma = settings: 10 µM unless noted
SW-620 colon = settings: 10 µM unless noted
MCF7 breast = settings: 10 µM unless noted
HCT-116 colon = settings: 10 µM unless noted
HCC-2998 colon = settings: 10 µM unless noted
KM12 colon = settings: 10 µM unless noted

SMILES	growth (SR leukemia)	growth (RPMI-8226 leukemia)	growth (OVCAR-8 ovarian) [%]	growth (OVCAR-5 ovarian) [%]	growth (OVCAR-4 ovarian) [%]	growth (SK-OV-3 ovarian)	growth (IGROV1 ovarian)	growth (OVCAR-3 ovarian) [%]	growth (HS 578T breast)	growth (NCI/ADR-RES ovarian) [%]	growth (T-47D breast) [%]	growth (BT-549 breast) [%]	growth (MDA-MB-435 melanoma)	growth (SW-620 colon)	growth (MCF7 breast)	growth (HCT-116 colon)	growth (HCC-2998 colon) [%]	growth (KM12 colon) [%]
CCCc1cc2c(cc1CN(Cc1cc3c(cc1CCC)OCO3)C(=N)OCC)OCO2	91.2%	55.2%	82.4	98.9	77.9	92.7%	63.3%	69.1	73.1%	91.2	84.7	80.4	103%	81%	86.5%	41.2%	90.5	92.8
O=C1Nc2ccccc2/C1=C/c1c[nH]c2ccccc12	77.5%	77.1%	84.9	105	71.7	95.7%	2.73% (active)	93.5	67.6%	89.6	68.3	73.5	92.3%	100%	63.2%	79.2%	98.6	23.1
Cc1cc(C)c2c(n1)sc1c(Nc3ccc(O)cc3)ncnc12	13.4%	39%	10.8	55.4	90.6	30.5%	68.2%	55.3	82.5%	19.1	39.6	50.6	36.6%	45.6%	20.3%	29.2%	63.3	50.3
N#Cc1nc(-c2ccc(Cl)cc2)cc(-c2ccc(Nc3nc(N4CCCCC4)nc(N4CCCCC4)n3)cc2)c1N	105%	111%	96.5	113	110	90.9%	91.4%	105	94.1%	102	100	99.2	106%	99.3%	99.6%	102%	112	107
CC(C)(C)c1ccc(Cn2c(-c3nonc3N)nc3ccccc32)cc1	28.2%	61.9%	80.1	99.2	98.4	61%	66.6%	69	85.1%	75.8	53.6	90.2	8.66% (active)	51.5%	35.5%	62.6%	77.7	59.4
CN1CCN(Cc2ccc(NC(=O)c3cnc(F)c(C#Cc4cnc(N)c5ncccc45)c3)cc2C(F)(F)F)CC1	13.4%	18.2%	29.6	37.2	16.6	3.65% (active)	13.9%	46.2	-10.1% (active)	29.9	30.3	41.9	10.2%	8.66% (active)	42.6%	7.2% (active)	40.7	11.2
O=C(Cc1ccc(Nc2ccnc(C(F)(F)F)c2)cc1)N/N=C/c1ccccc1O	98.2%	29.6%	25.6	28.1	18.4	17.1%	18.8%	40.8	102%	23.8	18.4	50.2	34.7%	38.3%	12.9%	16.1%	40.5	30.7
COc1ccc(/C(=C\c2ccc3c(c2)OCO3)C(=O)Nc2nc3ccc(F)cc3s2)cc1OC	92.5%	102%	110	104	93.8	100%	95.8%	90.7	104%	123	101	97.1	99.8%	104%	94.9%	97.7%	109	96.3
C/C=C(\C)C(C(=O)NC1CCCCC1)N(C(=O)C1CCc2cc(F)ccc2O1)c1ccc([N+](=O)[O-])cc1 (stereo unspecified)	101%	79.1%	88.4	93.4	79	90.5%	85.8%	89.4	80.2%	85.7	88.1	90.1	87.7%	94.9%	77%	60.3%	98.4	95.8
COC(=O)CNS(=O)(=O)c1ccc2c(c1)Cc1cc(S(=O)(=O)NCC(=O)OC)ccc1-2	102%	103%	97.3	103	102	97.7%	96.5%	102	95.7%	105	99.5	100	103%	102%	95.5%	109%	111	109
CN1CCN(Cc2ccc(NC(=O)c3ccc(C#N)c(C#Cc4cnc(N)c5ncccc45)c3)cc2C(F)(F)F)CC1	9.25% (active)	69.7%	12.6	18	75.2	97.6%	55.3%	102	68.2%	94	112	103	56%	23.4%	16.3%	-10.5% (active)	112	13.5
CN(C)c1ccc(C(c2ccccc2)c2ccc(N(C)C)cc2)cc1	68.2%	57.4%	90.9	94	99.8	106%	113%	94.9	98.8%	85	86.7	101	97%	93.4%	90.3%	80.6%	95.7	91.5
O=C(N=Nc1c(Cl)c(O)c2ccccc2c1O)C(=O)Nc1cccc(C(F)(F)F)c1	32.2%	76.9%	83.6	118	66.9	89.6%	39.3%	24.7	83.8%	71	44.9	69	-29.3% (active)	63.6%	-4.71% (active)	33.1%	96.2	53.6
Fc1ccc2c(CN3CCO[C@H](COc4cccc(Cl)c4)C3)c[nH]c2c1	37.3%	12.5%	33.3	85.8	71.2	85.7%	63%	36.7	64.8%	47.3	37.5	57.7	50%	59.7%	20.3%	28.8%	96.9	38.9
COc1cc(-c2nc(-c3nc4cc(C(=O)c5ccccc5)ccc4[nH]3)cc3c2[nH]c2ccccc23)cc(OC)c1OC	81.6%	42%	67.4	103	96.8	146%	107%	101	95.7%	88.7	88.9	79.7	96.2%	103%	86.3%	82.6%	104	84.5
CCN(CC)CCCCCCCNc1cc(OC)cc2c(C)ccnc12	73.2%	68.9%	67.2	97.5	21.1	94.9%	52.6%	20.6	72.4%	78.6	53.6	82.6	98.6%	88.6%	27.2%	70.9%	90.9	89.9
CN(C)CCOc1nc2c3ccncc3cc(-c3cccc(Cl)c3)c2c2cnccc12	-27.7% (active)	9% (active)	18.2	58.8	33.5	46.8%	28.9%	45.6	54.3%	15.4	38.7	52.6	30%	27.4%	12.5%	11.4%	45	31.8
